Experimental data as given in PubChem BioAssay (NCI).
About 83,000 compounds went through this panel and 20% of them were active in at least one assay; those are over-represented in the sample as a whole.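 96-well plates, one dose, 48 hours. Percent growth reported; active if below 10.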 Unmarked numbers belong to inactive results. Active and inactive are the calls of the source.

Experiments:
Assay in all cases: NCI-60 one-dose screen, 48 h (100 = growth as untreated, 0 = no growth, -100 = all killed)
Conditions in all cases: 10 µM unless noted
HCT-15 colon = test system: HCT-15 colon
HT29 colon = test system: HT29 colon
SNB-75 CNS = test system: SNB-75 CNS
SNB-19 CNS = test system: SNB-19 CNS
U251 CNS = test system: U251 CNS
PC-3 prostate = test system: PC-3 prostate
SK-MEL-5 melanoma = test system: SK-MEL-5 melanoma
SK-MEL-2 melanoma = test system: SK-MEL-2 melanoma
EKVX NSCLC = test system: EKVX NSCLC
SN12C renal = test system: SN12C renal
TK-10 renal = test system: TK-10 renal
ACHN renal = test system: ACHN renal
CAKI-1 renal = test system: CAKI-1 renal
A498 renal = test system: A498 renal
CCRF-CEM leukemia = test system: CCRF-CEM leukemia
MOLT-4 leukemia = test system: MOLT-4 leukemia
LOX IMVI melanoma = test system: LOX IMVI melanoma
UO-31 renal = test system: UO-31 renal
UACC-62 melanoma = test system: UACC-62 melanoma
SK-MEL-28 melanoma = test system: SK-MEL-28 melanoma

SMILES: O=S(=O)(NCCNc1cc(-c2cn(-c3ccccc3)nc2-c2cccc(O)c2)ccn1)c1ccc(C(F)(F)F)cc1
- growth (HCT-15 colon): 28.5%
- growth (HT29 colon): 4.36% (active)
- growth (SNB-75 CNS): 49.7%
- growth (SNB-19 CNS): 54.4%
- growth (U251 CNS): 36.5%
- growth (PC-3 prostate): 22.6%
- growth (SK-MEL-5 melanoma): 36.9%
- growth (SK-MEL-2 melanoma): 56.2%
- growth (EKVX NSCLC): 52.3%
- growth (SN12C renal): 33.9%
- growth (TK-10 renal): 59.9%
- growth (ACHN renal): 18.3%
- growth (CAKI-1 renal): -1.88% (active)
- growth (A498 renal): 52.6%
- growth (CCRF-CEM leukemia): 16.9%
- growth (MOLT-4 leukemia): 4.81% (active)

SMILES: C=C1C(=O)O[C@H]2[C@H]1CC/C(Cn1cc(-c3ccc(F)cc3)nn1)=C\CC[C@@]1(C)O[C@@H]21
- growth (HCT-15 colon): -78.8% (active)
- growth (HT29 colon): -84.8% (active)
- growth (SNB-75 CNS): 85.5%
- growth (SNB-19 CNS): 66.8%
- growth (U251 CNS): 20.7%
- growth (PC-3 prostate): 28.5%
- growth (SK-MEL-5 melanoma): 36.3%
- growth (LOX IMVI melanoma): -89.3% (active)
- growth (SK-MEL-2 melanoma): 14.9%
- growth (EKVX NSCLC): 68.4%
- growth (SN12C renal): -13.6% (active)
- growth (UO-31 renal): -80.8% (active)
- growth (TK-10 renal): -92.9% (active)
- growth (ACHN renal): -19.7% (active)
- growth (CAKI-1 renal): -12.9% (active)
- growth (CCRF-CEM leukemia): -36.6% (active)
- growth (MOLT-4 leukemia): -25.4% (active)

SMILES: COc1cccc(-c2nn(-c3ccccc3)cc2-c2ccnc(NCCCN)c2)c1
- growth (HCT-15 colon): 56.7%
- growth (HT29 colon): 86.2%
- growth (SNB-75 CNS): 45.4%
- growth (SNB-19 CNS): 48.9%
- growth (U251 CNS): 38.9%
- growth (PC-3 prostate): 47.7%
- growth (SK-MEL-5 melanoma): 28.5%
- growth (LOX IMVI melanoma): 54.8%
- growth (SK-MEL-2 melanoma): 26.3%
- growth (EKVX NSCLC): 66.7%
- growth (SN12C renal): 50.9%
- growth (TK-10 renal): 72.2%
- growth (ACHN renal): 82.7%
- growth (CAKI-1 renal): 83.5%
- growth (A498 renal): 42.3%
- growth (CCRF-CEM leukemia): 29.3%
- growth (MOLT-4 leukemia): 22.9%

SMILES: CC1=NN(c2ccc(S(=O)(=O)O)cc2Cl)C(=O)C1
- growth (HCT-15 colon): 112%
- growth (HT29 colon): 109%
- growth (SNB-75 CNS): 90.2%
- growth (SNB-19 CNS): 96.2%
- growth (U251 CNS): 107%
- growth (PC-3 prostate): 103%
- growth (UACC-62 melanoma): 103%
- growth (LOX IMVI melanoma): 104%
- growth (SK-MEL-28 melanoma): 122%
- growth (SK-MEL-2 melanoma): 112%
- growth (EKVX NSCLC): 101%
- growth (SN12C renal): 100%
- growth (UO-31 renal): 89.2%
- growth (TK-10 renal): 101%
- growth (ACHN renal): 105%
- growth (CAKI-1 renal): 85.1%
- growth (A498 renal): 102%
- growth (CCRF-CEM leukemia): 99.1%
- growth (MOLT-4 leukemia): 123%

SMILES: CCCNc1nc(N(C)O)nc(N(C)O)n1
- growth (HCT-15 colon): 26.5%
- growth (HT29 colon): 40.7%
- growth (SNB-75 CNS): 77.3%
- growth (SNB-19 CNS): 38.3%
- growth (U251 CNS): 27.8%
- growth (PC-3 prostate): 51.9%
- growth (UACC-62 melanoma): 31.5%
- growth (LOX IMVI melanoma): 22.9%
- growth (SK-MEL-28 melanoma): 41.4%
- growth (SK-MEL-2 melanoma): 74.1%
- growth (EKVX NSCLC): 36.9%
- growth (SN12C renal): 47.1%
- growth (UO-31 renal): 21.7%
- growth (TK-10 renal): 65.1%
- growth (ACHN renal): 14.5%
- growth (CAKI-1 renal): 25%
- growth (A498 renal): 22.3%
- growth (CCRF-CEM leukemia): 6.78% (active)
- growth (MOLT-4 leukemia): 14.8%

SMILES: CCN(CC)CCCCCCNc1ccnc2cc(Cl)ccc12
- growth (HCT-15 colon): 92.6%
- growth (HT29 colon): 27%
- growth (SNB-75 CNS): 87%
- growth (SNB-19 CNS): 113%
- growth (U251 CNS): 85.3%
- growth (PC-3 prostate): 87%
- growth (SK-MEL-5 melanoma): 80.8%
- growth (SK-MEL-28 melanoma): 106%
- growth (SK-MEL-2 melanoma): 128%
- growth (EKVX NSCLC): 76.5%
- growth (SN12C renal): 84.9%
- growth (UO-31 renal): 86.1%
- growth (TK-10 renal): 113%
- growth (ACHN renal): 111%
- growth (CAKI-1 renal): 84.2%
- growth (A498 renal): 118%
- growth (CCRF-CEM leukemia): 113%
- growth (MOLT-4 leukemia): 101%

SMILES: Nc1ccc(Cl)cn1
- growth (HCT-15 colon): 98.6%
- growth (HT29 colon): 96.9%
- growth (SNB-75 CNS): 80.2%
- growth (SNB-19 CNS): 107%
- growth (U251 CNS): 94.3%
- growth (PC-3 prostate): 90%
- growth (SK-MEL-5 melanoma): 103%
- growth (SK-MEL-28 melanoma): 110%
- growth (SK-MEL-2 melanoma): 107%
- growth (EKVX NSCLC): 97.4%
- growth (SN12C renal): 107%
- growth (TK-10 renal): 106%
- growth (ACHN renal): 109%
- growth (CAKI-1 renal): 90.5%
- growth (A498 renal): 96.4%
- growth (CCRF-CEM leukemia): 107%
- growth (MOLT-4 leukemia): 102%

SMILES: COC(=O)[C@]12CC[C@@H](C)[C@H](C)[C@@H]1C1=CC[C@@H]3[C@@]4(C)C=C(O)C(=O)C(C)=C4CC[C@@]3(C)[C@]1(C)CC2
- growth (HCT-15 colon): 25.2%
- growth (HT29 colon): 11.7%
- growth (SNB-75 CNS): 63%
- growth (SNB-19 CNS): 59.9%
- growth (U251 CNS): 43.4%
- growth (PC-3 prostate): 12.7%
- growth (SK-MEL-5 melanoma): 29.5%
- growth (LOX IMVI melanoma): 16.5%
- growth (SK-MEL-2 melanoma): 27%
- growth (EKVX NSCLC): 1.05% (active)
- growth (UO-31 renal): 34.3%
- growth (TK-10 renal): 14.6%
- growth (ACHN renal): 22.4%
- growth (CAKI-1 renal): 33.4%
- growth (A498 renal): 81.5%
- growth (CCRF-CEM leukemia): -26.2% (active)
- growth (MOLT-4 leukemia): -15.9% (active)

SMILES: CC(=O)Nc1cc(F)cc(C(F)(F)F)c1Cl
- growth (HCT-15 colon): 102%
- growth (HT29 colon): 101%
- growth (SNB-75 CNS): 83.2%
- growth (SNB-19 CNS): 106%
- growth (U251 CNS): 105%
- growth (PC-3 prostate): 95.7%
- growth (UACC-62 melanoma): 102%
- growth (LOX IMVI melanoma): 92.1%
- growth (SK-MEL-28 melanoma): 101%
- growth (SK-MEL-2 melanoma): 105%
- growth (EKVX NSCLC): 98%
- growth (SN12C renal): 105%
- growth (UO-31 renal): 92.8%
- growth (TK-10 renal): 104%
- growth (ACHN renal): 99.3%
- growth (CAKI-1 renal): 91.5%
- growth (A498 renal): 100%
- growth (CCRF-CEM leukemia): 102%
- growth (MOLT-4 leukemia): 105%
